Screening data deposited in PubChem BioAssay by several laboratories.
TMEM16A inh = blocks the mouse calcium-activated chloride channel TMEM16A | 310,000 tested, 1.2% active | HEK293 TMEM16A/YFP iodide influx fluorescence, ionomycin | normalized B-score (activity score, 25-100; higher = stronger inhibition) at 10 µM | AID 588511;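 active means ratio plate-corrected score three or more library SD toward inhibition, starting fluorescence score within five deviations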;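 further: score derived from kinetic fluorescence span divided by baseline fluorescence per well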
TLR9-MyD88 block = TLR9-MyD88 interaction inhibition; CHO BLA complementation TLR9-MyD88, CCF4 FRET ratio; 340,000 tested, 0.21% active; inhibition, % at 4.98 µM; AID 504734; Q9NR96+Q99836;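 active means inhibition above the mean over all tested compounds plus 3 SD, cut at about 21% in these data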;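 further: 0% = DMSO only wells and 100% = clavulanate BLA inhibitor control wells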
TMEM16A act = activators or potentiators of mouse TMEM16A chloride channel | 340,000 tested, 0.3% active | B-score at 10 µM | HEK293 TMEM16A/YFP-H148Q/I152L, iodide quench fluorescence; active compounds read low;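 active means fluorescence-ratio B-score plate-corrected deviation score at least 3 library SD below zero, with starting fluorescence score within 5 deviations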;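 further: channel opened by trigger with iodide after compound preincubation; score built on the fluorescence ratio of max minus min over baseline; more negative score means more quench and so TMEM16A activation or potentiation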
NOD2-RIPK2 inh = inhibitors of human NOD2-RIPK2 interaction; O43353; CHO BLA complementation NOD2-RIPK2, CCF4 ratio; inhibition, % at 4.98 µM; 360,000 tested, 0.38% active; AID 624267; in the data active means inhibition above about 21%;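 further: 0% = vehicle only and 100% = reference blocker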
Target sequence (O43353 whole entry, looked up): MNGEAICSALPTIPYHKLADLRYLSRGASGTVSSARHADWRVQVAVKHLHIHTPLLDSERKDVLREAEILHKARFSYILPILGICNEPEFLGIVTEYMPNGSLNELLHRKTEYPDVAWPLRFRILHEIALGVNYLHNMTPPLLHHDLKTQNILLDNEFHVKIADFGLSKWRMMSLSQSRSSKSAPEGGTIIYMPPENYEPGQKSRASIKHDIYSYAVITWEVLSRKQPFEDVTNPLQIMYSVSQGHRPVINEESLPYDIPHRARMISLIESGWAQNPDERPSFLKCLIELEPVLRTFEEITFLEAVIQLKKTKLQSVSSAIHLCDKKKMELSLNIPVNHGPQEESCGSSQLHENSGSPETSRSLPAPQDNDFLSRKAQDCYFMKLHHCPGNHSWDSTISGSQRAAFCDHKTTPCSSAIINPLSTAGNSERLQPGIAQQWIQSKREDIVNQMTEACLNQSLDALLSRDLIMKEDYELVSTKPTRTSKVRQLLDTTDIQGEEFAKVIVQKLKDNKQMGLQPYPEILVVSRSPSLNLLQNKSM
TLR4 MyD88 comp = inhibitors of human TLR4-MyD88 binding; O00206+Q99836; HeLa CL3-4 TLR4/MyD88 BLA complementation, FRET ratio; inhibition, % at 8.4 µM; 200,000 tested, 0.18% active; AID 861; in the data active means inhibition above about 25%;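 further: 0% = vehicle and 100% = reference inhibitor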
m5-HT2A agonist = agonists of mouse serotonin 5-HT2A receptor (HTR2A); P35363; CHO-K1 mHTR2A beta-arrestin complementation, luminescence; percent of 30 µM serotonin response; activation, % at 7.6 µM; 360,000 tested, 0.66% active; AID 624169;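 active means activation above a run cutoff, the mean activation of all tested compounds plus 3 SD, cut at about 14% in these data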;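 further: 0% = plate median of compound wells and 100% = 30 µM serotonin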
The depositor's hits bear a star; i = inactive; x = no result given. In the library only some 2.4% were active in any assay of this set; here they are far more common.

SMILES	TMEM16A inh	TLR9-MyD88 block	TMEM16A act	NOD2-RIPK2 inh	TLR4 MyD88 comp	m5-HT2A agonist
Cc1cc(C)c(C(=O)CSc2nnc(-c3ccccc3Br)o2)cc1C	x	-7	-5*	-21	4	0
CCC(=O)c1ccc(N2CCN(C(=O)c3ccc(F)cc3)CC2)c(F)c1	25*	-5	i	-10	2	2
Cc1ccc(-c2nc(CCNC(=O)c3ccco3)cs2)cc1	25*	4	i	1	x	-6
COC(=O)c1sc(-c2ccc(Cl)cc2)cc1NC(=O)c1ccccc1C(=O)O	i	4	i	-2	x	0
CS(=O)(=O)N1CCN(c2ccccc2NC(=O)Cc2ccc(Cl)cc2)CC1	i	4	-25*	3	3	6
COc1ccc(C2C(C#N)=C(N)Oc3c2sc2nc(C)cc(C)c32)cc1 (configuration not stated)	i	6	-7.1*	-21	2	-1
Cc1ccc(/C=C/S(=O)(=O)NCCC(=O)NCc2ccc(F)cc2)cc1	x	-3	-42*	-3	x	1
Cc1cccc(C)c1N1C(=O)c2ccccc2NC(=O)C1C(=O)NCC(C)C (configuration not stated)	x	x	x	-10	x	1
CCN1CCN(Cc2ccc(C(=O)Nc3ccc(C)c(NCc4cnc(NC(=O)OC)cn4)c3)cc2C(F)(F)F)CC1	i	-9	i	-12	x	-3
O=C(NCCC(=O)N1CCCCC1)c1ccc(Br)cc1	i	-4	i	-4	x	-4
Cc1ccc(S(=O)(=O)CC(=O)N2CCCC2)cc1	i	-18	i	-3	-9	-4
CC(C)CCn1cnc2c(cnn2-c2ccc(F)cc2)c1=O	i	0	i	-2	3	-2
CC(=O)NC(Cc1ccccc1)c1ccc2c(c1)OCCCO2 (configuration not stated)	i	-5	i	-7	7	-2
COc1cccc(-c2cnc3c(NC(C)=O)cc(-c4ccsc4)cn23)c1	x	x	x	5	x	-1
Cc1ccc(OCCNC(=O)CCNC(=O)c2ccc(Cl)cc2)cc1	x	0	-26*	-9	x	1
O=C(/C=C/c1ccc(Cl)cc1Cl)NCCSCc1ccccc1	100*	8	i	-3	-14	-6
COC(=O)[C@H](Cc1ccccc1)NC(=O)NCc1ccccc1OC	i	-6	i	-6	-1	0
COc1ccc(-c2nc(CSCC(=O)NCc3ccco3)c(C)o2)cc1	100*	1	i	-5	1	-6
O=C(N/N=C/c1cc([N+](=O)[O-])ccc1O)c1cc(-c2ccccc2)nc2ccccc12	25*	-2	i	-1	-9	1
COc1ccc(N2CCN(C(=O)CSc3nnc4n3C(C)(C)Cc3ccccc3-4)CC2)cc1	25*	1	i	5	-15	3
N/C(=N\OCc1ccc([N+](=O)[O-])cc1)c1ccccn1	i	x	i	x	6	x
c1ccc(Cn2nnnc2C(c2cccs2)N2CCCCCC2)cc1 (configuration not stated)	100*	6	i	6	-17	-5
Cc1c(C)c2ccc(OCC(=O)N3CC[C@@]4(O)CCCC[C@H]4C3)cc2oc1=O	i	-1	-5.6*	1	x	-5
CN(Cc1ccccc1)c1nc2c(c(=O)n(C)c(=O)n2C)n1CCCc1ccccc1	i	14	i	5	-13	-10
Cc1ccn2c(=S)[nH]nc2c1	x	-9	x	1	x	2
SMILES	TMEM16A inh	TLR9-MyD88 block	TMEM16A act	NOD2-RIPK2 inh	TLR4 MyD88 comp	m5-HT2A agonist
O=C(c1ccco1)N1CCN(C(=O)c2cc3ccccc3oc2=O)CC1	i	1	i	-7	x	-2
CC1CC(C)(C)N2C(=O)C3(Nc4ccccc4S3)c3cccc1c32 (configuration not stated)	i	4	i	-1	3	-3
COc1cc([N+](=O)[O-])c2nc(C=NNC(N)=S)ccc2c1	x	-4	i	-8	x	-1
Cc1nnc(SCCOC(N)=O)n1C	x	-9	i	3	-9	1
Cc1ccc2c(c1)NC(c1cccs1)C1=C(CC(C)(C)CC1=O)N2 (configuration not stated)	i	0	-5.1*	0	2	3
CCc1ccccc1N(CC(=O)NC1CCCCC1)C(=O)CCC(=O)Nc1ccccn1	i	-10	-5.8*	0	x	4
Cc1cccc(NC(=O)CN2C(=O)S/C(=C\c3ccc(O)c([N+](=O)[O-])c3)C2=O)c1	i	11	i	-5	-23	-1
CC1CC(C)CN(C(=O)c2nn(C)c3c2CS(=O)(=O)c2ccccc2-3)C1 (configuration not stated)	i	-2	i	-7	x	-1
O=C(NNC(=S)Nc1cccc2ccccc12)c1cccc(Br)c1	25*	-4	i	-3	-1	-1
O=C(O)Cc1cc2c(s1)CCCCC2	i	-7	i	0	12	8
Cc1csc(=O)n1CC(=O)OCc1nnc(-c2ccc(Cl)cc2)o1	i	1	i	2	x	7
O=[N+]([O-])c1cc([N+](=O)[O-])c2nonc2c1Nc1ccc(O)cc1	i	-4	i	1	x	-5
CC(C)N(C(=O)c1nn(C)c2c1CSc1ccccc1-2)C1CCCCC1	25*	-9	i	-12	x	-7
O=C(Cc1cccc(NC(=O)C2CCN(C(=O)c3ccccc3)CC2)c1)Nc1cccc(C(=O)N2CCOCC2)c1	x	4	x	-8	x	-1
CCc1nn2cc(C(=O)c3cc(Cl)ccc3O)cnc2c1-c1ccc(F)cc1	100*	-9	i	8	2	-4
CCc1ccc([C@@H]2CC=C(C(=O)O)[C@H](c3ccc(Cl)cc3)N2S(=O)(=O)c2ccc(C)cc2)cc1	100*	9	i	0	x	-3
